Pf growth 96h: P. falciparum growth inhibition at 96 hour, primary screen for plastid delayed-death inhibitors; P. falciparum luciferase reporter growth, 96 h; Potency, µM (titrated, usually from 28.7 µM), hits mostly inhibitors; 320,000 compounds, 6.9% hits; AID 504834
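P. falciparum expressing integrated firefly luciferase, in erythrocytes at 2% hematocrit, 0.05% parasitemia, incubated with compounds 96 h at 37 C, 5% CO2. Growth inhibition read as loss of luminescence; two-generation exposure targets delayed-death apicoplast inhibitors.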
CHX counter: affects cycloheximide protein synthesis inhibition readout, counter-screen. max response, %. 300,000 compounds, 12% hits. cell reporter, cycloheximide protein synthesis inhibition counterscreen; in the data active = max response mostly above about 13%, no sharp cut-off; inactive = mostly below about 14%; also: read at 38.3 µM for the half of the compounds with a filed dose
Shiga toxin inh: inhibitors of Shiga toxin in Vero cells; Vero cells, Shiga toxin protein synthesis inhibition reporter; inhibition, % at 38.7 µM; 290,000 compounds, 9.2% hits; in the data active = inhibition mostly above about 28%, no sharp cut-off; inactive = mostly below about 43%
Pf growth 48h: inhibits P. falciparum growth in the first generation, 48 h; Potency, µM (top dose mostly 28.7 µM), usual class: inhibitors; 310,000 compounds, 5.9% hits; P. falciparum luciferase growth in erythrocytes, 48 h
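Compounds are pin-transferred into medium, infected erythrocytes (2% hematocrit, 0.1% parasitemia final) are added, and plates sit one parasite generation at 37 C in 5% CO2. Detection reagent is then added and luminescence measured.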
A number is an active result; - = inactive; ? = inconclusive; . = no result given; [ ] = remark or other dose. Rows were chosen to be rich in hits. Some 21% of all compounds tested hit in one or more screens of this group. Unless noted, calls follow the shape of the dose curve; as a rule, active = well fitted inhibition curve with a large enough effect; inconclusive = small, poorly fitted or top-dose-only effect, or another doubt; inactive = no such curve, though single readings can be large or run the other way.

SMILES | Pf growth 96h | CHX counter | Shiga toxin inh | Pf growth 48h
CCC(=O)Nc1ccc(N2CCC(C)CC2)cc1 | 10µM | 33 | 15 | -
FC(F)(F)c1ccnc(NCc2ccco2)n1 | - | - | - | -
CN(C)C(CNC(=O)c1c(F)cccc1Cl)c1ccco1 (stereo not drawn) | - | - | - | -
Cc1ccc(CNC(=O)c2ccc3c(=O)n(CCCN4CCCC4=O)c(=S)[nH]c3c2)cc1 | - | - | - | .
COc1ccc(C(CC(=O)N2CCCCC2)c2c(OC)cc(OC)c3ccc(=O)oc23)cc1 (stereo not drawn) | ? | - | - | ?
O=C1C=C(c2ccc3c(c2)OCO3)C[C@@H](c2ccc(F)cc2)C1 | - | . | . | -
O=C(Cc1ccccc1)N/N=C/c1cccc([N+](=O)[O-])c1 | - | 9.6 | - | -
Cc1ccc(S(=O)(=O)N/N=C/c2ccc(O)cc2O)cc1[N+](=O)[O-] | - | 18 | 58 | -
COc1ccccc1OCCn1c(=O)sc2ccccc21 | - | - | - | -
Cc1ccc(C(=O)Nc2nnc(SCC(=O)N3CCCc4ccccc43)s2)cc1 | - | 33 | 49 | ?
CCOC(=O)c1[nH]c2ccccc2c1NC(=O)c1ccc2c(c1)OCO2 | - | - | - | .
O=C(CSc1ncccn1)Nc1cccc2ccccc12 | - | 22 | - | -
CCC1CCc2c(sc(NC(=O)c3ccco3)c2C(N)=O)C1 (stereo not drawn) | - | 30 | 96 | -
O=C(O)c1ccc(NCc2ccc3c(c2)OCO3)cc1 | ? | - | - | .
Cc1ccccc1NC(=O)c1ccccc1NC(=O)c1ccco1 | . | - | - | -
Cc1ccccc1OCC(=O)OCC(=O)c1ccc(OCc2ccccc2)cc1 | - | 59 | 81 | -
O=c1[nH]c2cc3c(cc2cc1C(c1nnnn1Cc1ccccc1)N1CCCCCC1)OCCO3 (stereo not drawn) | ? | - | - | .
N#C/C(=N\Nc1ccccc1F)c1nc(-c2ccccc2)cs1 | ? | - | - | -
O=C(CCBr)N1CCN(C(=O)CCBr)CC1 | ? | . | . | -
COc1ccc(-c2nc(CN3CCCCC3CCc3ccccn3)c(C)o2)cc1 (stereo not drawn) | ? | - | - | ?
CC(C)(C)n1cnc2cc(NC(=O)c3ccccc3)ccc21 | - | 34 | 93 | -
O=C(NN1CCOCC1)c1ccc(F)cc1 | - | - | - | -
Brc1ccc2[nH]c3c(N4CCc5ccccc5C4)ncnc3c2c1 | . | 49 | 72 | 1.7µM
CCCc1[nH]n(-c2nc3ccccc3s2)c(=O)c1C=NCCCOC | - | - | - | -
CCCC(=O)Nc1c(C(=O)OCC)[nH]c2ccccc12 | ? | - | - | -
SMILES | Pf growth 96h | CHX counter | Shiga toxin inh | Pf growth 48h
COc1ccc(OC)c(S(=O)(=O)N2CCC(C(=O)NCc3ccc4c(c3)OCO4)CC2)c1 | ? | - | - | -
CN(C)c1ncc(CN2CCC(C(=O)Nc3ccc(-n4cccn4)cc3)CC2)s1 | - | - | - | 2.6µM
c1ccc(CSc2nnc3ccc(-c4ccco4)nn23)nc1 | ? | 34.1 | 66.7 | -
Cn1nnc(-c2ccc(OCc3ccccc3F)cc2)n1 | - | 44 | 94 | -
COc1cccc(CSc2nnc(-c3ccc(F)cc3)o2)c1 | ? | 18 | - | -
O=c1oc(CCCO)cc2ccc(C#CC3(O)CCCCC3)cc12 | ? | . | . | -
Cc1ccc(C(=O)NC(=S)NNC(=O)c2ccccc2)cc1 | ? | - | - | -
CCCC(C(=O)NCc1ccco1)N(C(=O)CNS(=O)(=O)c1ccc(Cl)cc1)C1CCCC1 (stereo not drawn) | - | - | - | 11.7µM
O=C(c1nc[nH]c1C(=O)N1CCc2ccccc2C1)N1CCc2ccccc2C1 | - | . | . | -
CCC(C)c1ccccc1NC(=O)c1cc(C)no1 (stereo not drawn) | - | - | - | -
Cc1ccc(S(=O)(=O)c2cc3c(=O)n4ccccc4nc3n(C3CCCC3)c2=N)cc1 | - | - | - | 5.2µM
COc1ccc(C(C)(C)NC(=O)C2CCC(=O)N(C3CC3)C2)cc1OC (stereo not drawn) | - | - | - | -
COc1cccc(CC(=O)OCC(=O)NCC(=O)Nc2cccc(C)c2C)c1 | - | . | . | -
O=C1CC(c2ccc(F)cc2)Cc2nc(NCc3ccco3)ncc21 (stereo not drawn) | ? | - | - | -
Cc1cc(C)c2cc(CN(Cc3ccco3)C(=O)NCc3ccccc3)c(=O)[nH]c2c1 | 14.7µM | - | - | -
Fc1cccc(F)c1/C=N/Nc1ccccn1 | - | 50 | 95 | -
CCN(CC)S(=O)(=O)c1ccc(-c2nnc(SCC(=O)Nc3nc(C)cs3)o2)cc1 | - | - | - | .
O=C(/C=C/c1cn(-c2ccccc2)nc1-c1cccnc1)N1CCCC1 | ? | - | - | ?
O=C(Nc1ccc(NC(=O)c2cccs2)cc1)c1ccc2c(c1)OCO2 | - | - | - | -
COc1ccc(-n2c(-c3ccc(F)cc3)cnc2SCC(=O)NCc2ccco2)cc1 | . | 49 | 103 | ?
O=C(c1cc(COc2cccc(C(F)(F)F)c2)on1)N1CCC(c2ccccc2)CC1 | ? | - | - | -
Cc1cc(N2CCC(C(=O)NC3CC3)CC2)nc(-c2ccccc2)n1 | ? | - | - | 3.7µM
COc1cc(C2CC(=O)c3cnc(N4CCN(Cc5ccccc5)CC4)nc3C2)cc(OC)c1OC (stereo not drawn) | - | - | - | 9.28µM
COc1cc(/C=C2\SC(=S)NC2=O)ccc1OS(=O)(=O)c1ccccc1 | - | - | - | -
O=C(Oc1ccc(/C=N/O)cc1)c1ccccc1Cl | - | 51.3 | 68.8 | -
SMILES | Pf growth 96h | CHX counter | Shiga toxin inh | Pf growth 48h
CN(C)CCCN(C(=O)c1ccc(S(=O)(=O)N2CCCC2)cc1)c1nc2ccc(Br)cc2s1 | ? | - | - | ?
CC(C)(C)c1ccc(C(=O)O)c(C(=O)c2ccc(C(=O)O)cc2)c1 | - | - | - | ?
CCCC(=O)N(CCc1ccc(OC)cc1)Cc1nc2ccccc2c(=O)[nH]1 | 10.4µM | - | - | .
Cc1nc(C(F)(F)F)ccc1C(=O)Nc1ccc2ccccc2n1 | ? | 21.2 | 48.9 | -
COc1ccccc1NC(=O)N1CCCC1C(=O)Nc1ccc(NC(C)=O)cc1 (stereo not drawn) | ? | - | - | ?
O=C(Nc1ccc2nc(-c3ccccn3)c(-c3ccccn3)nc2c1)N1CCOCC1 | ? | - | - | -
CCc1ccc(CN(C)C(=O)CCc2nc3ccccc3n(-c3ccc(OC)cc3)c2=O)cc1 | 13µM | - | - | ?
COc1ccc(CN(CC(O)COc2cccc3[nH]cc(C)c23)C(C)(C)C)cc1 (stereo not drawn) | ? | - | - | ?
CCOc1ccc(Br)cc1CNc1ccc2c(c1)OCCO2 | - | 23 | - | -
COc1cccc(/C=N/NC(=O)c2cnn(-c3ccccc3)c2N)c1 | - | 46 | 72 | -
O=C(Nc1ccccc1SCC1CSc2nc3ccccc3c(=O)n21)c1cccc(Cl)c1 (stereo not drawn) | ? | - | - | 10µM
CN(C)c1nc(C(=O)O)nc(N2CCOCC2)n1 | - | - | - | -
CC(Oc1ccc2ccc(=O)oc2c1)C(=O)NCCN1CCOCC1 (stereo not drawn) | - | - | - | -
O=[N+]([O-])c1ccc(Cl)c(/C=N/n2c(-c3ccncc3)n[nH]c2=S)c1 | - | - | - | -
Cc1ccccc1OCC(=O)OC(C)C(=O)NC1CCCC1 (stereo not drawn) | - | . | . | -
